Source: PubChem BioAssay (NCATS)
Results filed as inconclusive are left out. Activity calls are given as the source filed them. The call rests on the fitted dose curve; in most records, active means well fitted curve in the direction sought with a large enough effect; inconclusive means small, poorly fitted or top-dose-only effect, or another doubt; inactive means no such curve, though single readings can be large; an effect the other way counts as inactive or inconclusive.

Tests used:
[1] = test system: Zika virus NS2B-NS3 protease (linked construct); experiment: Primary screen NINDS Rhodamine qHTS for Zika virus inhibitors (AID 1347160); further: on the % scale 0 is the no-effect control and ±100 the full control effect; nearly all actives have a fitted effect of over 55% in size
Procedure, shortened: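 Percent inhibition, normalized to uninhibited and enzyme-free controls, is fitted to a 4-parameter Hill equation. Fluorescence change comes from a 15-min cleavage of 1.5 microM bis-peptide Rhodamine110 substrate by 25 nM linked NS2B-NS3 at room temperature.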

[2] = OV-KATE Cancer Cell Toxicity qHTS against the NCATS CANVASS Library (AID 1347345); further: on the % scale 0 is the no-effect control and ±100 the full control effect
Procedure, shortened: (§1)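 1000 cells/well seeded and rested 4 h at 37 °C before pin transfer of compounds in an 11-pnt series. Exposure 72 h at 37 °C/5% CO2; viability by CellTiter-Glo luminescence after 15 min at room temperature.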

[3] = HPAF-II Cancer Cell Toxicity qHTS against the NCATS CANVASS Library (AID 1347346); further: series mostly up to about 38 µM; on the % scale 0 is the no-effect control and ±100 the full control effect; nearly all actives have a fitted effect of over 55% in size
Procedure, shortened: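 HPAF-II cells were seeded at 1000 cells/well, allowed to settle for 4 h at 37 degrees C, then exposed to compounds in an 11-point series for 72 h. Viability was read by CellTiter-Glo luminescence.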

[4] = UWB1.289 Cancer Cell Toxicity qHTS against the NCATS CANVASS Library (AID 1347347); further: series mostly up to about 38 µM; on the % scale 0 is the no-effect control and ±100 the full control effect; nearly all actives have a fitted effect of over 60% in size
Procedure, shortened: as §1

[5] = OV-SAHO Cancer Cell Toxicity qHTS against the NCATS CANVASS Library (AID 1347348); further: series mostly up to about 38 µM; on the % scale 0 is the no-effect control and ±100 the full control effect; nearly all actives have a fitted effect of over 55% in size
Procedure, shortened: as §1

[6] = SW1088 Cancer Cell Toxicity qHTS against the NCATS CANVASS Library (AID 1347350); further: series mostly up to about 38 µM; on the % scale 0 is the no-effect control and ±100 the full control effect; nearly all actives have a fitted effect of over 75% in size
Procedure, shortened: as §1

[7] = U-118MG Cancer Cell Toxicity qHTS against the NCATS CANVASS Library (AID 1347351); further: series mostly up to about 38 µM; on the % scale 0 is the no-effect control and ±100 the full control effect
Procedure, shortened: as §1

[8] = COV-362 Cancer Cell Toxicity qHTS against the NCATS CANVASS Library (AID 1347352); further: series mostly up to about 38 µM; on the % scale 0 is the no-effect control and ±100 the full control effect
Procedure, shortened: (§2)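 Cells were seeded at 1000 per well and allowed to settle 4 hours at 37 degrees C before pin transfer of compounds as an 11-point series. Viability was read by CellTiter-Glo luminescence after 72 hours' exposure.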

[9] = A2780 Cisplatin Sensitive Ovarian Cancer Cell Toxicity qHTS against the NCATS CANVASS Library (AID 1347353); further: nearly all actives have a fitted effect of over 60% in size
Procedure, shortened: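 A2780 cisplatin-sensitive cells (750 per well) were seeded, left 4 h at 37 °C, then pin-dosed in an 11-point series. After 72 h at 37 °C/5% CO2, viability was measured as ATPLite luminescence.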

[10] = UWB1.289-WTBRCA1 Cancer Cell Toxicity qHTS against the NCATS CANVASS Library (AID 1347354); further: on the % scale 0 is the no-effect control and ±100 the full control effect
Procedure, shortened: as §2

[11] = HEK-293 Cancer Cell Toxicity qHTS against the NCATS CANVASS Library (AID 1347355); further: series mostly up to about 46 µM; on the % scale 0 is the no-effect control and ±100 the full control effect; nearly all actives have a fitted effect of over 65% in size
Procedure, shortened: as §2

[12] = HPAF-II 24hr Apoptosis Induction qHTS against the NCATS CANVASS Library (AID 1347356); further: 0% is about no effect
Procedure, shortened: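 HPAF-II cells (500/well) in DMEM + 10% FBS were treated with an 11-point compound series for 24 hours at 37 degrees C. Caspase-3/7 activity was then read by Caspase-Glo DEVD luminescence after 15 min.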

[13] = HEK293 18hr Apoptosis Induction qHTS against the NCATS CANVASS Library (AID 1347357); further: 0% is about no effect
Procedure, shortened: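 HEK293 cells (500 per well, DMEM with 10% FBS) were treated with natural products, incubated 18 hours at 37 degrees C, then caspase-3/7 activity was read by Caspase-Glo luminescence after 15 min at room temperature.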

[14] = HEK293 24hr Apoptosis Induction qHTS against the NCATS CANVASS Library (AID 1347359); further: 0% is about no effect
Procedure, shortened: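 Caspase-3/7 activation measured as luminescence from the DEVD-based Caspase-Glo reagent, 15 min at room temperature, following 24-hour compound treatment of HEK293 cells.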

[15] = HEK293 12hr Apoptosis Induction qHTS against the NCATS CANVASS Library (AID 1347361); further: 0% is about no effect
Procedure, shortened: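 Read-out: Caspase-Glo 3/7 luminescence (DEVD substrate), 15 min RT. Preceded by 12 h compound exposure of HEK293, 500 cells/well, 11-pt qHTS titration; doxorubicin titration as control.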

[16] = target: Luciferin 4-monooxygenase (Photinus pyralis) (UniProt P08659); experiment: Firefly luciferase counterscreen qHTS: Assay Interference Panel against the NCATS CANVASS Library (AID 1347363); further: series mostly up to about 57 µM; 0% is about no effect
Sequence of Luciferin 4-monooxygenase (Photinus pyralis) (P08659 whole entry, looked up): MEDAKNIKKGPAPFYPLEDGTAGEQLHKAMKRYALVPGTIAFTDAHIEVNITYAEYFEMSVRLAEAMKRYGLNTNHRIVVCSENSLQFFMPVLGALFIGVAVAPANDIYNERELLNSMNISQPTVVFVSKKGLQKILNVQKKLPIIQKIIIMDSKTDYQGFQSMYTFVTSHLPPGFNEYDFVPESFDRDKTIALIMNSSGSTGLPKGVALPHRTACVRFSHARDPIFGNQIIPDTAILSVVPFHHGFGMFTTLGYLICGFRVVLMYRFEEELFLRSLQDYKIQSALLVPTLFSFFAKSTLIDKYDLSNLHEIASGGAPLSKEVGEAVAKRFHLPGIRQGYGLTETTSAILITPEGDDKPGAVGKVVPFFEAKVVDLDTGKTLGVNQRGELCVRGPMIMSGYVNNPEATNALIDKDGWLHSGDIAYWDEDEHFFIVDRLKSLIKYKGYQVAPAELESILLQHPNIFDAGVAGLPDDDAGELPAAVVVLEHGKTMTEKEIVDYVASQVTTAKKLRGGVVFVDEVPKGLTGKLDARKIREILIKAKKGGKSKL
Procedure, shortened: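 Luminescence inhibition readout: compounds (11-point qHTS) sat 15 min at room temperature with substrate mix (0.013 mM luciferin and ATP), then firefly luciferase was added and signal read 5 min later.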

[17] = KB-3-1 Cancer Cell Toxicity qHTS against the NCATS CANVASS Library (AID 1347366); further: series mostly up to about 46 µM; on the % scale 0 is the no-effect control and ±100 the full control effect; nearly all actives have a fitted effect of over 75% in size
Procedure, shortened: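 KB-3-1 cells (500 cells/well) in DMEM + 10% FBS were treated with compounds for 72 hr at 37C, 5% CO2. Viability was read as CellTiter-Glo luminescence after 10 minutes at room temperature.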

[18] = qHTS for ATAD5 Agonist screened against the NCATS CANVASS Library (AID 1347367);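 further: luciferase reporter driven by ATAD5 which rises upon DNA damage; 0% is about no effect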
Procedure, shortened: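 HEK293T cells stably carrying an ATAD5-controlled luciferase reporter (2000 cells/well) attached for 5 hr, then received compounds in an 11-point series for 16hr at 37C. Luminescence was read after a 30 min room-temperature reagent step.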

[19] = G06 Cancer Cell Toxicity qHTS against the NCATS CANVASS Library (AID 1347368); further: series mostly up to about 46 µM; on the % scale 0 is the no-effect control and ±100 the full control effect; nearly all actives have a fitted effect of over 60% in size
Procedure, shortened: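 G06 dog glioma cells seeded at 500 cells/well were exposed to compounds (11-point qHTS series) for 72 hr at 37C, 5% CO2; viability read as ATP content by CellTiterGlo luminescence.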

[20] = MCF7 Cancer Cell Toxicity qHTS against the NCATS CANVASS Library (AID 1347369)
Procedure, shortened: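 MCF7, 500 cells/well; cpds 11-pt qHTS; 72 hr, 37C/5% CO2; CellTiterGlo ATP luminescence.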

COc1ccc2oc3c(OC)c(OC)c(OC)c(OC)c3c(=O)c2c1
inactive: Potency [1] | activity change, negative = cytotoxicity [2] -4.56% [at 7.64 µM] | activity change, negative = cytotoxicity [3] -3.19% [at 7.64 µM] | activity change, negative = cytotoxicity [4] -4.07% [at 7.64 µM] | activity change, negative = cytotoxicity [5] -19.6% [at 7.64 µM] | activity change, negative = cytotoxicity [6] 3.04% [at 7.64 µM] | activity change, negative = cytotoxicity [7] 3.45% [at 7.64 µM] | activity change, negative = cytotoxicity [8] -3.36% [at 7.64 µM] | outcome [9] inactive [at 9.19 µM] | activity change, negative = cytotoxicity [10] 9.39% [at 7.64 µM] | activity change, negative = cytotoxicity [11] -6.97% [at 9.19 µM] | caspase activation [12] 1.51% [at 9.19 µM] | caspase activation [13] 2.9% [at 9.19 µM] | activation [14] -1% [at 9.19 µM] | caspase activation [15] 10.6% [at 9.19 µM] | activity change, negative = inhibition [16] -22.3% [at 11.5 µM] | activity change, negative = cytotoxicity [17] -8.69% [at 9.19 µM] | activation [18] 0.941% [at 9.19 µM] | activity change, negative = cytotoxic [19] -19.7% [at 9.19 µM] | activity change, negative = cytotoxicity [20] 0.434% [at 9.17 µM]
